The values that follow come from PubChem BioAssay.

Assay [1] concerns Wnt5a (protein binding on small-molecule microarray). Kind of assay: small molecules binding Wnt5a protein – biophysical, small-molecule microarray, 635/667 nm fluorescence, primary screen (AID 1142).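 Note: fluorescence read at 667 nm with signal to noise per printed feature.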 The following applies: 635 nm fluorescence, higher = more signal.
A short description of assay [2]: ATP-based viability of Huh7 replicon cells – cell-based, CellTiter-Glo luminescence, basal, 48 h, cytotoxicity control for HCV replication inhibitor project, primary screen (AID 1143).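 Note: Huh7 hepatoma cells carrying a hepatitis C replication reporter with no stimulus; test concentration not given here.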 The following applies: higher = more signal, called active from +8 up or from −8 down.
Assay [3] is described as follows: Pseudomonas biofilm growth suppression – PAO1 strain, BacTiter-Glo luminescence, LB-PBS, primary screen (AID 1144). The following applies: P. aeruginosa PAO1 biofilm, 12 h, higher = more signal.
The nature of assay [4]: basal CRE-LacZ reporter activity in PC12 – cell-based, unstimulated, primary screen (AID 1145). The settings on record: no forskolin, luminescence, 4.5 h, higher = more signal, called active from +8 up or from −8 down.
Assay [5] is described as follows: forskolin-driven CRE-LacZ activity in PC12 – cell-based, CRE-LacZ reporter, forskolin-stimulated, primary screen (AID 1146).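 Note: PC12 cells with 6xCRE LacZ reporter stimulated by forskolin 10 µM; beta-galactosidase reporter signal reflecting CREB driven transcription.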 The following applies: luminescence, 4.5 h, higher = more signal, called active from +8 up or from −8 down.
Assay [6] has as its target Streptavidin (Streptomyces avidinii) (UniProt P22629). Kind of assay: compounds binding control protein streptavidin – biophysical, small-molecule microarray, 635/667 nm fluorescence, artefact control for SMM compound annotation, primary screen (AID 1147).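 Note: signal reflects streptavidin binding to arrayed compounds as a control protein.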 The settings on record: higher = more signal.
A short description of assay [7]: probe aInhba binding on compound microarray – biochemical, small-molecule microarray, 635/667 nm fluorescence, primary screen (AID 1148).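 Note: score merges 667nm spot fluorescence with signal-to-noise for antibody binding to printed compounds.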 The following applies: higher = more signal.
The target of assay [8] is Torsin-1A (Homo sapiens) (UniProt O14656). Kind of assay: TOR1A wild-type binding on microarray – cell lysate, small-molecule microarray, lysate, 635/667 nm, primary screen (AID 1149). The following applies: COS7 hTOR1A-WT lysate, 635 nm fluorescence, higher = more signal.
Assay [9] has the same target. Kind of assay: torsin A mutant lysate binding on microarrays – cell lysate, small-molecule microarray, COS7 lysate, 635/667 nm fluorescence, primary screen (AID 1150).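 Note: score pools 667 nm emission and signal to noise measuring lysate protein binding.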 The settings on record: COS7 hTOR1A mutant lysate, 635 nm fluorescence, higher = more signal.
Assay [10] deals with Sonic hedgehog protein (Shh). As to the kind of experiment: Sonic hedgehog microarray binding compounds – biochemical, small-molecule microarray, 635/667 nm fluorescence, primary screen (AID 1151).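 Note: Shh protein binding to compounds spotted on small-molecule microarray slides; score combines spot fluorescence intensity with signal-to-noise across triplicate slides.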 The settings on record: 635 nm fluorescence, higher = more signal.

Molecules are shown by their SMILES. Active and inactive are the calls of the source. Unless noted, the rule behind the calls is not given here.

Chain of Torsin-1A (Homo sapiens) (O14656 whole entry, looked up): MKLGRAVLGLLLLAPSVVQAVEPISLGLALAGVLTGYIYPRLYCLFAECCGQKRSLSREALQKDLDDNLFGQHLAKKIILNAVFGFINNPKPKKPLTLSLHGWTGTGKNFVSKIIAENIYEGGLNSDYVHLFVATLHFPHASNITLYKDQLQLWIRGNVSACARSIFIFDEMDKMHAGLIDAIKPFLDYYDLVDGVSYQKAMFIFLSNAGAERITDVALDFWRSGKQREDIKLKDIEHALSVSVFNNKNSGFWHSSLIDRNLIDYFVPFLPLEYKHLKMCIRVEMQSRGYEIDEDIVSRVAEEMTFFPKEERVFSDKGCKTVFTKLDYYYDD
Chain of Streptavidin (Streptomyces avidinii) (P22629 whole entry, looked up): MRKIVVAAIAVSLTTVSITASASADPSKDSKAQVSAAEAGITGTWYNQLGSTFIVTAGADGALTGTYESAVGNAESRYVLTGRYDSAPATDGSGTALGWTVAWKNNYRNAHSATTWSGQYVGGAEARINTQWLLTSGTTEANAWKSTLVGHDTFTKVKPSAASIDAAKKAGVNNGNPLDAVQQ

Consider `C=CCOC(=O)[C@H]1[C@@H]2C(=O)O[C@@H](c3ccccc3)[C@@H](c3ccccc3)N2[C@@H](c2ccc(OCCOC(=O)[C@@H]3C[C@@H]4C(=O)N5CCC[C@H]5C(=O)N4[C@@H]3c3ccc(O)cc3)cc2)[C@]12C(=O)Nc1ccccc12`, for which the composite z-score is 1.06 in [1]; -0.244 in assay [6]; -0.0963 in [7]; 0.529 with Torsin-1A (Homo sapiens) [8]; 0.853 with Torsin-1A (Homo sapiens) [9]; 1.23 in assay [10]. The z-score in [2] was -0.496 (inactive); in assay [3] it was -0.506 (inactive); in [4], 0.0124 (inactive); in [5], -0.72 (inactive).
Take `C=CCNC(=O)[C@@H]1[C@H]2C(=O)O[C@H](c3ccccc3)[C@H](c3ccccc3)N2[C@H](c2ccc(OCCO)cc2)[C@@]12C(=O)Nc1ccccc12`: the composite z-score in assay [1] is 0.358; in assay [6] it was 0.226; in assay [7], -0.102; with Torsin-1A (Homo sapiens) [8], 0.355; with Torsin-1A (Homo sapiens) [9] it was 0.209; in assay [10], 1.61. Further, the z-score in assay [2] was -4.32 (inactive); in assay [3] it was -2.23 (inactive); in assay [4], -0.905 (inactive); in assay [5] it was -1.87 (inactive).
With `CCCCC=C[C@@H](NC(=O)c1ccc(C(=O)OC)cc1)c1ccccc1`, the composite z-score in assay [1] is 0.301; in [6], 0.994; in [7], 0.143; with Torsin-1A (Homo sapiens) [8], -0.225; in the assay with Torsin-1A (Homo sapiens) [9], 0.241; in [10], 0.185. The z-score in [2] is -2.79 (inactive); in [3], 0.806 (inactive); in assay [4], -0.185 (inactive); in assay [5] it was 1.11 (inactive).
As for `C=C[C@H](C)[C@@H](O)c1ccc(O)c2ccccc12`, the composite z-score in assay [1] was -0.302; in assay [6], -0.785; in assay [7], -0.0471; with Torsin-1A (Homo sapiens) [8] it was -0.378; in the assay with Torsin-1A (Homo sapiens) [9], -0.0127; in [10] it was 1.38. The z-score was -0.276 (inactive) in assay [2], -0.501 (inactive) in assay [3], -0.869 (inactive) in [4] and 1.63 (inactive) in assay [5].
On to `CCOC(=O)C1=C[C@@H](C(C)C)N(S(=O)(=O)c2ccc(C)cc2)[C@H]1c1ccc(C(C)C)cc1`, for which the composite z-score in assay [1] was 0.336; in [6], 1.58; in assay [7], -0.121; with Torsin-1A (Homo sapiens) [8] it was 1.05; in the assay with Torsin-1A (Homo sapiens) [9], 0.644; in assay [10] it was 0.31. Besides, the z-score was -3.48 (inactive) in [2], -0.228 (inactive) in [3], -0.676 (inactive) in [4] and 0.359 (inactive) in [5].
As to `Cc1ccccc1C(O)C1C=CC2C(=O)N(C)C(=O)C2N1N1CCCCC1` (stereo not given), the composite z-score in assay [1] turned out to be 0.343; in [6], 1.24; in [7], 0.462; with Torsin-1A (Homo sapiens) [8] it was 0.851; in the assay with Torsin-1A (Homo sapiens) [9] it was 0.696; in assay [10], 0.0488. Moreover, the z-score is 0.896 (inactive) in [2], 0.46 (inactive) in assay [3], -0.133 (inactive) in [4] and -0.0415 (inactive) in [5].
With `C=C[C@H](COC(C)=O)N(Cc1ccc(OC(C)=O)c(OC)c1)S(=O)(=O)c1ccc(Br)cc1`, the composite z-score amounted to 0.714 in assay [1]; 1.12 in assay [6]; 0.0219 in assay [7]; 1.85 in the assay with Torsin-1A (Homo sapiens) [8]; 2.14 with Torsin-1A (Homo sapiens) [9]; 1.75 in assay [10]. Also, the z-score in assay [2] was -2.08 (inactive); in [3], -0.569 (inactive); in assay [4], 0.195 (inactive); in assay [5], -1.9 (inactive).
As for `NC(=O)NCC#Cc1ccc2c(c1)[C@]1(C(=O)N2)[C@H](C(=O)NC[C@H](O)c2ccccc2)[C@H]2C(=O)O[C@H](c3ccccc3)[C@H](c3ccccc3)N2[C@@H]1c1ccc(O)cc1`, the composite z-score in [1] came to 0.545; in assay [6] it was 1.34; in assay [7], 0.529; in the assay with Torsin-1A (Homo sapiens) [8], 0.325; with Torsin-1A (Homo sapiens) [9], 0.816; in [10], 1.02. The z-score in assay [2] is 0.525 (inactive); in assay [3], -0.846 (inactive); in assay [4], -0.465 (inactive); in assay [5], -0.467 (inactive).
Turning to `COCCOC(=O)N1C(=O)[C@@]2(c3cc(C#CCNC(N)=O)ccc31)[C@H](C(=O)N1CCc3cc(OC)c(OC)cc3C1)[C@H]1C(=O)O[C@H](c3ccccc3)[C@H](c3ccccc3)N1[C@@H]2c1ccc(OCCO)cc1`, the composite z-score is 0.506 in assay [1]; 0.287 in assay [6]; -0.418 in [7]; -0.136 with Torsin-1A (Homo sapiens) [8]; 0.237 in the assay with Torsin-1A (Homo sapiens) [9]; 1.95 in [10]. For the same molecule, the z-score is -0.352 (inactive) in assay [2], -1.42 (inactive) in [3], -1.56 (inactive) in [4] and -0.549 (inactive) in [5].
As for `COCCOC(=O)N1C(=O)[C@@]2(c3cc(C#CC4(O)CCCCCC4)ccc31)[C@H](C(=O)N1CCCCCCC1)[C@H]1C(=O)O[C@H](c3ccccc3)[C@H](c3ccccc3)N1[C@@H]2c1ccccc1OCCO`, the composite z-score in assay [1] was determined as 0.647; in assay [6] it was 1.96; in assay [7], 1.22; in the assay with Torsin-1A (Homo sapiens) [8], 0.601; in the assay with Torsin-1A (Homo sapiens) [9], 1.26; in assay [10], 1.37. Further, the z-score in assay [2] is -5.2 (inactive); in assay [3], 0.148 (inactive); in assay [4], 0.749 (inactive); in assay [5], -0.551 (inactive).
In the case of `COCCOC(=O)N1C(=O)[C@@]2(c3cc(C#CCNC(N)=O)ccc31)[C@H](c1ccc(OCCO)cc1)N1[C@H](c3ccccc3)[C@H](c3ccccc3)OC(=O)[C@H]1[C@@H]2C(=O)N1CCc2cc(OC)c(OC)cc2C1`, the composite z-score in assay [1] was 0.426; in assay [6], 0.175; in assay [7], -0.0136; in the assay with Torsin-1A (Homo sapiens) [8], 0.0053; in the assay with Torsin-1A (Homo sapiens) [9], -0.193; in [10], 0.815. Further, the z-score in assay [2] is -0.0916 (inactive); in assay [3] it was -1.59 (inactive); in assay [4], -0.471 (inactive); in assay [5], -0.644 (inactive).
With `O=C1C2C=CC(C(O)c3ccc(F)cc3)N(Nc3ccccc3)C2C(=O)N1c1ccccc1` (stereo not given), the composite z-score in [1] is 0.137; in assay [6], 0.0517; in assay [7], 0.212; with Torsin-1A (Homo sapiens) [8], 0.171; with Torsin-1A (Homo sapiens) [9] it was -0.27; in assay [10], -0.61. Also, the z-score is 0.633 (inactive) in [2], -0.686 (inactive) in assay [3], -0.522 (inactive) in assay [4] and -0.49 (inactive) in assay [5].
Turning to `COc1cc2c(cc1OC)CN(C(=O)[C@@H]1[C@H]3C(=O)O[C@H](c4ccccc4)[C@H](c4ccccc4)N3[C@H](c3ccccc3OCCO)[C@@]13C(=O)Nc1ccc(C#CCNC(N)=O)cc13)CC2`, the composite z-score in assay [1] was found to be 0.38; in assay [6] it was 0.684; in [7], 0.32; with Torsin-1A (Homo sapiens) [8], 0.593; in the assay with Torsin-1A (Homo sapiens) [9], 0.812; in assay [10], 1.38. The z-score in assay [2] is -2 (inactive); in [3] it was -0.105 (inactive); in assay [4] it was -0.168 (inactive); in assay [5] it was -0.0826 (inactive).
`COC(=O)[C@@]1(Cc2ccc(F)cc2)[C@H]2c3cc(C(=O)N4CCCC4)n(Cc4cccc5ccccc45)c3C[C@H]2CN1C(=O)c1ccccc1`: the composite z-score in assay [1] was 0.255; in [6], 0.95; in assay [7], 0.434; in the assay with Torsin-1A (Homo sapiens) [8], 0.341; in the assay with Torsin-1A (Homo sapiens) [9] it was -0.0286; in [10], -0.408. Further, the z-score in assay [2] was -1.8 (inactive); in assay [3] it was 0.233 (inactive); in assay [4], 0.397 (inactive); in assay [5], 0.422 (inactive).
